Data from PubChem BioAssay AID504834 (National Center for Advancing Translational Sciences (NCATS), 2011).
In all, about 320,000 compounds went through this assay and about 22,000 (6.9%) were called active. A call without a number means that no potency is given here. Roughly 27% stayed inconclusive and do not appear here. Calls come from the whole dose curve; as a rule, active = well fitted inhibition curve with a large enough effect; inconclusive = small, poorly fitted or top-dose-only effect, or another doubt; inactive = no such curve, though single readings can be large or run the other way. The sample as a whole holds a higher share of actives than the screen did.

Assay: Primary qHTS for delayed death inhibitors of the malarial parasite plastid, 96 hour incubation
Settings: P. falciparum luciferase reporter growth; series mostly up to 28.7 µM
Text: The goal of this screen is to discover new antimalarial compounds that act by inhibiting the development of the apicoplast in the malarial parasite Plasmodium falciparum. The biochemical processes that make this organelle essential for erythrocytic stage parasites are not well understood. However, antibiotics such as azithromycin and tetracycline, which target the apicoplast translational machinery, have a potent antimalarial effect.
We have developed a cell-based assay that measures parasite growth based on the expression of an integrated copy of a firefly luciferase reporter. To detect small molecules that cause this "delayed death" phenotype, erythrocytes infected with the luciferase-expressing parasites were incubated with compounds for either one or two generations, corresponding to 48 and 96 hours, respectively. Compounds that inhibit parasite growth in the second generation, but not the first, should be enriched in antimalarials that target the apicoplast. Growth inhibition is detected by a decrease in luciferase activity.
Assay Provider: David Fidock and Eric Ekland, Columbia University
Keywords: NIH Roadmap, MLPCN, MLI, MLSMR, qHTS, NCGC, qHTS, malaria, luciferase, viability
Four microliters of infected erythrocytes (2% hematocrit, 0.05% parasitemia final concentration) in culture medium were dispensed and the plates incubated for 96 hours at 37 C in 5% CO2. Two microliters of luciferase detection reagent was added and luminescence was detected by a ViewLux (PerkinElmer) reader.
Potency is the fitted concentration of half-maximal effect.

| SMILES | Potency |
| --- | --- |
| CCN(Cc1ccncc1)C(=O)CCc1ccccc1 | 13.1 µM (active) |
| O=C1CCC(=O)N(c2ccccc2)N1 | inactive |
| Cc1cccc(NC(=O)c2cc(S(=O)(=O)N3CCC4(CC3)OCCO4)ccc2F)c1 | inactive |
| COc1ccc(N2C(=O)c3ccccc3NC2c2ccc(OC)c(CN3CCOCC3)c2)cc1 (stereo not given) | inactive |
| Cn1c(-c2sc3cc(C(F)(F)F)cnc3c2-c2ccccc2)n[nH]c1=S | inactive |
| COc1ccc(/C=C/C(=O)NC(=S)NN2CCCCC2c2cccnc2)cc1 (stereo not given) | 13.1 µM (active) |
| O=C(Nc1ccc(-c2csc(Nc3cccc(C(F)(F)F)c3)n2)cc1)c1cccc(C(F)(F)F)c1 | 8.28 µM (active) |
| Cc1ccc(C(=O)N2CCCC2)c(F)c1F | inactive |
| CCC(=O)Nc1cccc(C2=NOC3(C2)C[C@@H](C(N)=O)N(C(=O)c2cc([N+](=O)[O-])cc([N+](=O)[O-])c2C)C3)c1 (stereo not given in full) | 0.0657 µM (active) |
| COc1ccc(C2=NN(C(=O)CSc3nnnn3C)C(c3ccco3)C2)cc1 (stereo not given) | inactive |
| CCOc1ccc(NC(=O)COc2ccc(S(=O)(=O)N3CCCC3)cc2)cc1 | inactive |
| CCOC(=O)N1CCN(S(=O)(=O)c2ccc(Br)cc2)CC1 | inactive |
| CC(C)(C)SCCSC1=CC(=O)CC(c2ccccc2)C1 (stereo not given) | inactive |
| COc1cccc(CN2CCN(Cc3ccc4cccc(F)c4n3)CC2CCO)c1 (stereo not given) | inactive |
| CCC(C)(C)n1nnnc1C(c1ccc(OC)c(OC)c1)N1CCN(C(=O)c2ccco2)CC1 (stereo not given) | inactive |
| COc1cc(C(=O)N2CCN(C)CC2)cc(OC)c1OC | inactive |
| Cc1ccc(C)c2[nH]c(=O)c(CN(Cc3cccnc3)C(=S)NCc3ccco3)cc12 | 3.7 µM (active) |
| OC(CNCc1ccc(Cl)c(Cl)c1)c1ccccc1 (stereo not given) | inactive |
| O=C(NCCN1C(=O)S/C(=C\c2cccnc2)C1=O)c1cccc(OC(F)F)c1 | inactive |
| CC(C)c1ccc(Cc2nnc(NCCCO)[nH]c2=O)cc1 | inactive |
| COc1ccc(-n2nc3c(c2NC(=O)Cc2cccc(C)c2)CS(=O)C3)cc1 (stereo not given) | inactive |
| O=C(CSc1nc2ccccc2c(=O)n1CCCO)NC1CC1 | inactive |

| SMILES | Potency |
| --- | --- |
| CC(C)(C)NC(=O)CSc1nnc(NC(=O)CCc2ccccc2)s1 | inactive |
| O=[N+]([O-])c1cc(C(F)(F)F)ccc1NCCc1ccncc1 | inactive |
| Cc1ccc(NC(=O)NCC(c2cccnc2)N2CCOCC2)cc1 (stereo not given) | inactive |
| CC(C)Oc1ccc(C(=O)NCC(=O)Nc2ccc3c(c2)CCC3)cc1 | inactive |
| O=C(NCc1ccccc1)[C@@H]1CSC2c3ccccc3C(=O)N21 (stereo not given in full) | inactive |
| CN(C)CCCn1c(SCc2ccc(Cl)cc2)nnc1-c1ccncc1 | 2.94 µM (active) |
| Cn1c(=O)c2c(nc(Br)n2CCSc2nc3ccccc3o2)n(C)c1=O | inactive |
| CSc1nsc(SCC(=O)Nc2cc(C(=O)O)ccc2C)n1 | inactive |
| Cn1c(CCc2ccccc2)nnc1SCC(N)=O | inactive |
| S=C(NCc1ccco1)Nc1ccc2c(c1)OCCO2 | inactive |
| Cc1cc(C(C)(C)C)cc(S(=O)(=O)Nc2ccc(C(=O)O)cc2)c1C | inactive |
| CC1(C)O[C@@H]2[C@H](O1)[C@@H](COS(=O)(=O)O)O[C@H]2n1cnc2c(=O)[nH]cnc21 | inactive |
| CCCCN(C(=O)C(CCSC)N1C(=O)c2ccccc2C1=O)c1c(N)n(CCC)c(=O)[nH]c1=O (stereo not given) | inactive |
| CCC1(CC)Cc2ccccc2-c2nc(CCl)[nH]c(=O)c21 | inactive |
| O=C(O/N=C(/c1ccccc1)c1ccncc1)c1ccccc1[N+](=O)[O-] | inactive |
| Cc1cc(C)cc(N(CCC#N)C(=O)CN2C(=O)NC3(CCCC3)C2=O)c1 | inactive |
| O=C(/C=C/c1ccc2c(c1)OCCO2)c1ccc(O)cc1 | inactive |
| N#Cc1c(Cl)nc(-c2cccnc2)nc1-c1ccccc1 | inactive |
| CC(C)c1nnc(NC(=O)C2CC(=O)N(CCc3ccc(F)cc3)C2)s1 (stereo not given) | inactive |
| COc1ccc(S(=O)(=O)N2CCN(C(=O)N(C)C)C2C)cc1 (stereo not given) | inactive |
| Cn1c(=NC(=O)c2cnccn2)sc2ccccc21 | 11.7 µM (active) |
| Oc1ccccc1CN1CCN(C(c2ccccc2)c2ccccc2)CC1 | 0.828 µM (active) |

| SMILES | Potency |
| --- | --- |
| CC1(C)CC(=O)C(CC(=O)N2CCC(Cc3ccccc3)CC2)C(=O)C1 | inactive |
| COc1ccc(Cl)cc1C(=O)OCC(=O)NCc1cccs1 | inactive |
| COc1ccc(S(=O)(=O)N2CCOCC2)c(C)c1C | inactive |
| COc1ccc(-c2nnc(SCC(=O)Nc3cccnc3Cl)n2C)cc1 | inactive |
| CCC(CC)C(=O)N1CC(=O)Nc2ccc(Br)cc2C1c1ccccc1 (stereo not given) | 8.28 µM (active) |
| O=C1c2ccccc2C(Nc2ccc3c(c2)OCCO3)N1Cc1ccco1 (stereo not given) | 4.65 µM (active) |
| COc1cccc(C(=O)n2ccc(-c3cccs3)n2)c1 | inactive |
| O=C(O)CCCN1C(=O)C2C3c4ccccc4C(c4ccccc43)[C@@H]2C1=O (stereo not given in full) | inactive |
| Cc1ccc(CNC(=O)CC(NC(=O)c2ccccc2)c2ccccc2)cc1 (stereo not given) | inactive |
| Cc1ccc(CNS(=O)(=O)c2ccc3c(c2)N(C)CCO3)cc1 | inactive |
| CCn1cc(CN2CCC(C(=O)Nc3cccc(-c4cccc(Cl)c4)c3)CC2)cn1 | inactive |
| CNS(=O)(=O)c1ccc(NC(=O)Nc2ccc3c(c2)OCO3)cc1 | inactive |
| Cc1nc(Cl)cc(N/N=C/c2ccccc2)n1 | inactive |
| Cc1cc(N=Nc2ccc3ccccc3c2)ccc1O | inactive |
| Clc1ccc(CN2CCCCCC2)cc1Cl | 11.7 µM (active) |
| COc1ccc(-n2c(SCC(=O)OC(C)C)nnc2-c2ccccn2)cc1 | 2.08 µM (active) |
| O=C(O)c1ccccc1N=N/C(=N/Nc1cc(S(=O)(=O)O)ccc1O)c1ccccc1 | inactive |
| Cc1ccc(C(=O)N2CC(=O)Nc3ccc(F)cc3C2c2ccc(F)cc2)cc1 (stereo not given) | 1.47 µM (active) |
| COc1ccc(/C=C/C(=O)Nc2ccc3c(c2)OCCO3)cc1OC | inactive |
| COc1ccc(CC(=O)OC(C)C(=O)Nc2ccc(S(N)(=O)=O)cc2)cc1 (stereo not given) | inactive |
| COc1ccc(CCNC(=O)CN2C(=O)CCSc3ccccc32)c(OC)c1 | inactive |
